# An excerpt weighted towards active compounds, which were near 5.3% of everything screened.
# Coupling enz: qHTS Assay for Inhibitors of Fructose-1,6-bisphosphate Aldolase from Giardia Lamblia: Coupling assay counterscreen; coupling enzyme system counterscreen, AmpLite Red fluorescence; activity change, negative = inhibition, % at 58.2 µM, hits read low; hit rate 0.67% among 290,000; in the data active means activity change below about -30%
#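 Activity here indicates interference with the coupling reaction, not aldolase inhibition. Compounds at 57.5 uM final met coupling enzymes for 10 min at RT; substrate and AmpLite Red detection followed, with a 525/598 nm fluorescence read after 20 min.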
# Tau fibril FP: qHTS for Inhibitors of Tau Fibril Formation, Fluorescence Polarization; K18 P301L tau heparin fibrillization, Alexa594 FP, 6 h; Potency, µM (series often up to 57.7 µM), most hits filed as inhibitors; hit rate 0.39% among 280,000; further: nearly all actives have a fitted effect of over 55% in size
# Target sequence (P10636 561-689 P618L limits assumed): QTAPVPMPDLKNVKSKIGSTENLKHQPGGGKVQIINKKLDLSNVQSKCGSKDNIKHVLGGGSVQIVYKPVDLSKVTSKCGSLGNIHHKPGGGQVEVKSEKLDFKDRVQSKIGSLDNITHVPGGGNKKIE
#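 Read-out: fluorescence polarization of Alexa 594-labeled tau (0.24 uM), 555 nm excitation, 632 nm emission. Mixtures held 15 uM unlabeled K18 P301L, compound and 20 uM heparin, pH 7 acetate buffer, incubated 6 hr at 37 C.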
# Tau fluor counter: Counterscreen qHTS for Inhibitors of Tau Fibril Formation, Fluorescence Polarization; tau K18 P301L Alexa594 fluorescence, heparin fibrillization; Potency, µM (doses to about 57.7 µM); hit rate 0.93% among 280,000; further: nearly all actives have a fitted effect of over 55% in size
#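 Human K18 P301L tau (15 uM unlabeled plus 0.24 uM Alexa 594-labeled, final) in 100 mM sodium acetate pH 7 was mixed with compound and 20 uM heparin and incubated 6 hr at 37 C.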
# Sfp PPTase inh: qHTS Assay for Inhibitors of Bacillus subtilis Sfp phosphopantetheinyl transferase (PPTase); 4'-phosphopantetheinyl transferase ffp (Bacillus subtilis), Q9F4F7; Biochemical Sfp PPTase activity, qHTS; Potency, µM, usual class: inhibitors; hit rate 3.5% among 310,000; AID 1490, 2009;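 further: the enzyme is Sfp with the accession as filed and its product quenches rhodamine fluorescence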
#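 Compounds were incubated with enzyme (final 15 nM) for 15 min at room temperature before substrate addition started the reaction. Fluorescence at 525 nm excitation, 598 nm emission was recorded immediately and after 30 minutes.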
# Tau ThT inhib: qHTS for Inhibitors of Tau Fibril Formation, Thioflavin T Binding; recombinant tau K18 P301L (four-repeat tau fragment), heparin-induced fibrillization, ThT fluorescence; Potency, µM (series often up to 57.4 µM), hits mostly inhibitors; hit rate 2.1% among 270,000; further: nearly all actives have a fitted effect of over 55% in size
#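 In this qHTS, human K18 P301L tau is incubated with compound and heparin for 6 hr at 37 C, and Thioflavin T fluorescence then reports fibril load.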
# JMJD2E inh: qHTS Assay for Inhibitors of Human Jumonji Domain Containing 2E (JMJD2E). Potency, µM (doses to about 57.1 µM), most hits filed as inhibitors. hit rate 1.6% among 230,000. AID 2147, 2009. JMJD2E catalytic domain, FDH-coupled NADH fluorescence (FDH is formaldehyde dehydrogenase). Lysine-specific demethylase 4E (Homo sapiens), B2RXH2; active means well fitted inhibition curve with a large enough effect, not every such curve was filed as active; inconclusive means small, poorly fitted or top-dose-only effect, or another doubt; inactive means no such curve, though single readings can be large or run the other way; further: nearly all actives have a fitted effect of over 50% in size
# Target sequence (B2RXH2 1-337 limits assumed): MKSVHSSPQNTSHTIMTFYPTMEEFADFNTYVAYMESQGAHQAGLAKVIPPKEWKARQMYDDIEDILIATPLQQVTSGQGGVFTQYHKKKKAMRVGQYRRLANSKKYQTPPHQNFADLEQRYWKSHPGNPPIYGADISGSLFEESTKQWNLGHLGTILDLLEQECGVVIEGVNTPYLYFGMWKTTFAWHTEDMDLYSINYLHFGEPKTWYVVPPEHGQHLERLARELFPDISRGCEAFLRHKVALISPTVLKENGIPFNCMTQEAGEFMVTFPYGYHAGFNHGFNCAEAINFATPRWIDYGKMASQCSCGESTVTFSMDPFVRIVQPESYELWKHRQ
# Numbers stand for hits; 0 = inactive; ? = inconclusive; - = not tested or not shown; [ ] = dose if it differs, or a comment. Unless noted, the call rests on the fitted dose curve; in most records, active means well fitted curve in the direction sought with a large enough effect; inconclusive means small, poorly fitted or top-dose-only effect, or another doubt; inactive means no such curve, though single readings can be large; an effect the other way counts as inactive or inconclusive.
SMILES,Coupling enz,Tau fibril FP,Tau fluor counter,Sfp PPTase inh,Tau ThT inhib,JMJD2E inh
O=C[C@@H]1CCCN1C(=O)[C@@H]1CCCN1C(=O)OCc1ccccc1,-,22µM,0,56µM,18µM,-
O=C(/C=C/c1cccnc1)c1cc(F)ccc1O,0,0,0,0,0,0
CCCN(CCC)S(=O)(=O)c1ccc(C(=O)Nc2cccc(-c3nc4ccccc4[nH]3)c2)cc1,-,25.1µM,?,-,0,-
COc1ccc(OC)c(/C=C2\Oc3cc(OCC(=O)N4CCC(C(=O)O)CC4)ccc3C2=O)c1,0,-,-,16µM,-,-
COc1ccccc1-c1cncnc1NCc1cnc(C)cn1,0,-,-,79µM,-,-
O=C(NNc1ccc(C(F)(F)F)cc1[N+](=O)[O-])c1ccc(NS(=O)(=O)c2ccc(F)cc2)cc1,0,?,11µM[quencher],0,14µM,0
Cc1noc(C)c1-c1nc(Nc2ccc(F)cc2)c2ccccc2n1,0,-,-,?,-,-
Cc1ccc(S(=O)(=O)NCCc2nnc3ccc(SCC(=O)Nc4ccc(OC(F)(F)F)cc4)nn23)cc1,-,0,0,-,0,-
CO[C@@H]1/C=C\CC(=O)N[C@@H](C)C(=O)OC[C@@H](OC)[C@H](C)/C=C\CC(=O)OC[C@H]1C,0,0[11.6 µM],0[11.6 µM],0,0[11.5 µM],-
COC(=O)CCCC1=CC2=C(c3ccccc3)C(=O)C(C)(OC(=O)C3CCCC3)C(=O)C2=CN1CCCOC(C)C (stereo not given),0,0[11.6 µM],0[11.6 µM],0,?,3.5µM
O=C1c2ccccc2C(=O)N1Nc1ccccc1,0,0,0,0,0,0
COc1ccc2c(c1)C(=O)C(=O)N2,0,0,0,0,0,0
O=C(/C=C/c1ccco1)NC(=S)Nc1cccc(C(=O)O)c1,0,-,-,79µM,-,-
O=c1c2cccc(Cl)c2nc2n1Cc1ccccc1-2,0,?,0,14.1µM,?,0
Cc1ccccc1NC(=S)c1ccc2ccccc2n1,0,-,-,28.2µM,-,-
CCc1cc(-c2n[nH]c(C)c2-c2ccc3c(c2)OCCO3)c(O)cc1O,0,0,10µM[quencher],0,?,-
O=C(C1CCC1)N1CCCc2cc(S(=O)(=O)Nc3ccc(F)cc3)ccc21,-,0,0,-,0,-
Cc1ccc2[nH]cc(C(c3ccccc3)c3cccs3)c2c1 (stereo not given),-,?,7.94µM[quencher],-,?,-
CCc1cc(-c2oncc2-c2ccc(OC)cc2)c(O)cc1OC,0,-,-,0,-,-
CCN(CC)c1ccc2c(C)c(-c3ccc(N)cc3)c(=O)oc2c1,0,0,?,0,?,?
NN1C(=O)/C(=C2/Sc3ccccc3N2CCCS(=O)(=O)O)SC1=S,0,-,-,0,-,-
Cc1cccc(-c2nc(Nc3ccc(N4CCOCC4)cc3)c3ccccc3n2)c1,0,?,11µM[quencher],0,?,0
C=CCN(C)CCCCCCOc1ccc(C(=O)c2ccc(Br)cc2)c(F)c1,0,-,-,?,-,-
O=C1c2cc(S(=O)(=O)NCCO)ccc2-c2ccc(S(=O)(=O)NCCO)cc21,0,0,0,0,0,0
CC1CCc2c(sc(/N=C/c3cccnc3)c2C(N)=O)C1 (stereo not given),0,0,0,50µM,?,?
SMILES,Coupling enz,Tau fibril FP,Tau fluor counter,Sfp PPTase inh,Tau ThT inhib,JMJD2E inh
O=C(O)Cn1c2c(c3ccccc31)CSc1ccc(Cl)cc1-2,0,-,-,20µM,-,-
CC1CCC(C(C)C)C(OP(=O)(c2ccccc2)C(O)c2ccncc2)C1 (stereo not given),0,0,0,0,0,18µM
Cc1nn(CCC(N)=S)c2nc(-c3cccs3)cc(C(F)(F)F)c12,0,0,?,22µM,?,?
O=C(Cc1ccccc1)Nc1nc(-c2cccc([N+](=O)[O-])c2)cs1,0,0,0,0,0,0
O=c1c(-c2c(O)cc(O)c3c(=O)cc(-c4ccc(O)cc4)oc23)c(-c2ccc(O)cc2)oc2cc(O)cc(O)c12,0,?,?,?,16µM,?
CCc1cccc(NC(=O)COc2cc(=O)n(CC)c3ccccc23)c1,-,0,0,-,0,-
Cc1cccc(CNC(=O)Cc2csc3ccccc23)c1,-,0,0,-,0,-
Cc1ccc2oc(C(=O)Nc3sc4c(c3C(=O)NCc3ccccc3)CCCC4)cc(=O)c2c1,-,0,0,-,?,-
CCOc1cc(/C=C\[N+](=O)[O-])ccc1OCC(=O)Nc1ccccc1C,0,0,0,2µM,0,0
Cc1cccc(C)c1Nc1c(-c2ccc(O)cc2)nc2sccn12,-,0,?,-,?,-
C=CCc1c(C)nc(C)nc1N/N=C/c1ccccc1O,0,0,0,0,0,3.16µM
COc1ccc(CC(=O)Nc2ccc(C(C)=O)cc2)cc1,0,0,0,50µM,?,0
COc1cc(/C=C2\SC(=O)N(CC(=O)Nc3cccc(C)c3)C2=O)cc([N+](=O)[O-])c1O,0,0,?,0,13µM,0
O=c1c2ccccc2[nH]c(=S)n1CCCN1CCOCC1,0,0,0,0,0,0
CCCCC/C=C\C/C=C\C/C=C\C/C=C\CCCC(=O)C(F)(F)F,0,?,0,28.2µM,?,-
Cc1cc(C)c(C)c(S(=O)(=O)ON2C(=O)c3ccccc3C2=O)c1C,-,?,0,22.4µM,?,?
O=c1[nH]c2cc3c(cc2cc1CN(Cc1cccnc1)C(=S)NCc1ccco1)OCO3,0,?,0,40µM,?,?
COc1ccc2oc(=O)c(/C(C)=N/Nc3nc(-c4cc(C)ccc4C)cs3)cc2c1,0,0,0,0,?,0
Cc1ccc(/C=N/n2c(-c3cccnc3)n[nH]c2=S)s1,0,0,0,35µM,0,0
COc1ccccc1NS(=O)(=O)c1cccc(C(=O)N/N=C/c2ccc3c(c2)OCCO3)c1,0,?,?,0,0,?
COC(=O)c1ccccc1NC(=O)c1ccc(-c2nc(COc3ccccc3)c(C)o2)cc1,-,0,0,-,0,-
COc1cccc(CN=CC2=C(O)CC(C)(C)CC2=O)c1OC,0,0,0,0,0,0
COC(=O)c1ccc(C(/C=C/[C@@H](C)C(=O)NCCc2c[nH]c3ccccc23)NC(=O)OCc2ccccc2)cc1 (stereo not given in full),0,?,?,0,?,0
COc1cccc(/C=N/NC(=O)Cn2ccnc2C)c1,0,0,0,0,0,0
CC(C)N1CC=C2C(C#N)=C(N)C(C#N)(C#N)C(c3ccccc3)C2C1 (stereo not given),0,?,0,0,?,?

# Bioassay records from PubChem BioAssay.
